In all, about 140,000 sequences were measured (“enrichment ratio after two sorts for PhoP signalling”: median about 0, highest 2% from about 11 on). The list comes from a sample in which the highest values are over-represented; it also holds similar and randomly drawn sequences.

First the molecules themselves.
B1: PhoQ; a variant is named by its letters at X, in order, P23837 (parent)
chain: MKKLLRLFFPLSLRVRFLLATAAVVLVLSLAYGMVALIGYSVSFDKTTFRLLRGESNLFYTLAKWENNKLHVELPENIDKQSPTMTLIYDENGQLLWAQRDVPWLMKMIQPDWLKSNGFHEIEADVNDTSLLLSGDHSIQQQLQEVREDDDDAEMTHSVAVNVYPATSRMPKLTIVVVDTIPVELKSSYMVWSWFIYVLSANLLLVIPLLWVAAWWSLRPIEALAKEVRELEEHNRELLNPATTRELTSLVRNLNRLLKSERERYDKYRTTLTDLTHSLKTPLXXLQXXLRSLRSEKMSVSDAEPVMLEQISRISQQIGYYLHRASMRGGTLLSRELHPVAPLLDNLTSALNKVYQRKGVNISLDISPEISFVGEQNDFVEVMGNVLDNACKYCLEFVEISARQTDEHLYIVVEDDGPGIPLSKREVIFDRGQRVDTLRPGQGVGLAVAREITEQYEGKIVAGESMLGGARMEVIFGRQHSAPKDE

This assay covers variants of B1. The experiment in a line: enrichment ratio after two sorts for PhoP signalling (ratio (wild type AVST 3.29)); higher = more functional. To be noted: with PhoP (E. coli).
As to YECV, the enrichment ratio was 22.8.
Turning to YECC, the enrichment ratio is 56.2.
As for YECQ, the figure is 30.7.
As for YEQP, the figure is at most 0.25.
As for PGAC, the figure is at most 0.25.
For the variant FIVG, the enrichment ratio was at most 0.25.
As for QDLS, the figure is at most 0.25; as for KSLG, at most 0.25; as for TSLG, 14.5.
For SRLG the value was at most 0.25; for PSLG, at most 0.25; for SSLG, 16.1.
As for SILG, the figure is 8.57; as for YYHP, at most 0.25.
With DLTQ, the enrichment ratio was at most 0.25.
As for ANPT, the figure is at most 0.25; as for ITMM, 17.7; as for IGMM, 18.5.
As for IPMM, the figure is at most 0.25; as for IQMM, at most 0.25; as for VLMM, at most 0.25.
As for TAMM, the figure is 2.2; as for GAMM, 14.4; as for VHMM, at most 0.25.
Regarding HIMM, the enrichment ratio was at most 0.25.
As for IGWM, the figure is at most 0.25; as for IGGM, at most 0.25.
For VAMM the value was 12.8.
For MRMA the value was at most 0.25; for HQRH, at most 0.25; for GEDN, at most 0.25.
Consider YNEG, for which the enrichment ratio was at most 0.25.
Regarding KEMR, the enrichment ratio was at most 0.25.
On to WIRK, for which the enrichment ratio is at most 0.25.
Take EEFA: the enrichment ratio is at most 0.25.
For YYMT the value was at most 0.25.
As for TQCW, the figure is 0.964; as for PSYG, at most 0.25; as for EPIL, at most 0.25.
As for LAMM, the figure is 14.3; as for LTMM, 2.28; as for KAMM, at most 0.25.
Turning to IAMM, the enrichment ratio was 13.5.
As for LLMM, the figure is at most 0.25; as for ISMM, 5.78.
For MTSV the value was 0.634; for AHSV, at most 0.25; for MESV, 24.5.
For AESV the value was 14.8.
Regarding QESV, the enrichment ratio came to 29.9.
As for QRSV, the figure is at most 0.25.
For IESV the value was at most 0.25.
For QPSV, the enrichment ratio was at most 0.25.
On to MDSV, for which the enrichment ratio is at most 0.25.
With MKSV, the enrichment ratio was at most 0.25.
As for ARSV, the figure is at most 0.25; as for NESV, at most 0.25; as for TESV, 26.1.
As for IVVM, the figure is at most 0.25; as for GAFT, at most 0.25; as for TQPA, at most 0.25.
In the case of WQTI, the enrichment ratio is at most 0.25.
For MSAY the value was 7.95.
Turning to NSEQ, the enrichment ratio was at most 0.25.
On to NQMY, for which the enrichment ratio was at most 0.25.
As for WQME, the enrichment ratio was at most 0.25.
For TQMY the value was 12.5; for FQMY, at most 0.25.
For TQME the value was 17.2; for IQME, at most 0.25; for KHFI, at most 0.25.
For MHHY the value was at most 0.25.
Turning to RLFV, the enrichment ratio is at most 0.25.
As for YTVF, the figure is 0.29.
For ALVF, the enrichment ratio was 0.451.
As for ACVF, the figure is 11.9; as for AWVF, at most 0.25; as for ATVF, 16.1.
As for ACHF, the figure is at most 0.25.
For LWTN the value was at most 0.25; for FKQC, at most 0.25; for IVWE, at most 0.25.
Turning to GEIC, the enrichment ratio came out at 45.3.
As to GNIS, the enrichment ratio was 5.86.
Take GGIY: the enrichment ratio worked out at 2.45.
As for GERC, the figure is at most 0.25; as for GEIS, 20.8.
As for GNIY, the figure is at most 0.25; as for GEFC, at most 0.25.
As for GEIV, the figure is 8.51; as for GEIY, 23.
As to IKLA, the enrichment ratio was at most 0.25.
Turning to LNNT, the enrichment ratio is at most 0.25.
As for FNGW, the figure is at most 0.25; as for YVPF, at most 0.25.
As for LTCT, the figure is at most 0.25; as for FKRE, at most 0.25.
As for TTCA, the figure is 9.39; as for LPWS, at most 0.25.
For the variant GDTH, the enrichment ratio was at most 0.25.
As for LVNA, the figure is at most 0.25.
For HQNP the value was at most 0.25; for ANMT, 12.2; for AIAT, 19.3.
For NQMT the value was at most 0.25; for AQMT, 23.8.
Turning to MEMT, the enrichment ratio was at most 0.25.
For TKMT the value was 6.64; for KKAT, at most 0.25.
Take AQMI: the enrichment ratio was at most 0.25.
As for AKMT, the figure is 52.1; as for ANKA, at most 0.25; as for AKAT, 3.68.
For ANKK the value was at most 0.25; for FGIN, at most 0.25.
As for RFYE, the figure is at most 0.25; as for FYWY, at most 0.25.
Take ITNK: the enrichment ratio is at most 0.25.
Take QYEG: the enrichment ratio is at most 0.25.
As for HPNG, the figure is at most 0.25; as for WHVS, at most 0.25; as for TMMI, 0.351.
As for WHFQ, the figure is 1.98; as for DQQP, at most 0.25; as for FHPL, at most 0.25.
On to LVAW, for which the enrichment ratio came out at 0.304.
Consider AKAR, for which the enrichment ratio is at most 0.25.
As for VHMT, the figure is at most 0.25; as for AIAR, 19.7.
For AIMT the value was 22.8; for ATMT, at most 0.25; for KKAR, at most 0.25.
As for SVWQ, the figure is at most 0.25; as for KVQS, at most 0.25.
For the variant MIGM, the enrichment ratio worked out at 2.52.
As for NAFM, the figure is at most 0.25; as for MTFM, 17.1; as for MAFM, 14.7.
With MIFM, the enrichment ratio was determined as 15.8.
For YTFM the value was at most 0.25; for MKFM, at most 0.25.
As for KAFM, the figure is at most 0.25.
For GTFM the value was at most 0.25; for DKSF, at most 0.25.
Turning to TGQA, the enrichment ratio was found to be 3.89.
For FELW the value was at most 0.25.
For SMQN the value was at most 0.25; for SMMV, 17.9; for SMWH, at most 0.25.
As to SMPV, the enrichment ratio was at most 0.25.
On to SMGH, for which the enrichment ratio amounted to 1.91.
For SMMN the value was 19.5.
With SMQH, the enrichment ratio was found to be 14.9.
For the variant SMKH, the enrichment ratio is at most 0.25.
In the case of SMTH, the enrichment ratio came out at 4.57.
As to SMMH, the enrichment ratio is 15.6.
As for SMNL, the figure is 2.56; as for SMIV, at most 0.25.
